Source: PubChem (National Center for Advancing Translational Sciences (NCATS))
HP1b chromo inh = HTS for Inhibitors of HP1-beta Chromodomain Interactions with Methylated Histone Tails; AlphaScreen HP1-beta / biotin-H3K9me3 peptide binding; Potency, µM (doses to about 114 µM), actives largely listed as inhibitors; 0.56% of 390,000 active; also: nearly all actives have a fitted effect of over 70% in size
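AlphaScreen: HP1-beta (50 nM) preformed 30 min with biotin-H3(1-18)K9me3 peptide (50 nM) in PBS pH 7.4, 0.01% Tween-20. Compound added for 30 min at RT, then streptavidin donor/nickel chelate acceptor beads (10 ug/mL) for 30 min.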
G9a block = qHTS Assay for Inhibitors of Histone Lysine Methyltransferase G9a; Potency, µM (top dose mostly 102 µM), most hits filed as inhibitors; 8.8% of 350,000 active; Histone-lysine N-methyltransferase EHMT2 (Homo sapiens), Q96KQ7; G9a H3K9 monomethylation, AlphaScreen, 2 h; also: nearly all actives have a fitted effect of over 75% in size
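Signal arises when biotinylated H3K9 peptide, once monomethylated, bridges streptavidin donor and antibody-captured acceptor beads. Enzyme at 20 nM was preincubated 15 min with test compounds; peptide 500 nM and SAM 20 uM then reacted for 2 h.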
JMJD2A Tudor inh = qHTS Assay for Inhibitors of JMJD2A-Tudor Domain; Potency, µM (highest dose often 114 µM), actives largely listed as inhibitors; AlphaScreen JMJD2A-Tudor / H3K4me3 peptide binding; AID 504339, 2011; 4.4% of 390,000 active; also: nearly all actives have a fitted effect of over 50% in size
Sfp inh = qHTS Assay for Inhibitors of Bacillus subtilis Sfp phosphopantetheinyl transferase (PPTase). Biochemical Sfp PPTase activity, qHTS. Potency, µM, hits mostly inhibitors. 3.5% of 310,000 active. AID 1490, 2009;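 also: the enzyme is Sfp with the accession as filed and its product quenches rhodamine fluorescence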
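Buffer: 50 mM Hepes-Na pH 7.6, 10 mM MgCl2, 0.01% Nonidet P-40, 0.01% BSA. Enzyme 15 nM, pre-exposed to compound 15 min; substrates then added and fluorescence change tracked over 30 min.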
L3MBTL1 block = qHTS Assay for the Inhibitors of L3MBTL1. Lethal(3)malignant brain tumor-like protein 1 (Homo sapiens), Q9Y468. AlphaScreen L3MBTL1–H3K9me1 peptide binding. Potency, µM (doses to about 57.1 µM), hits mostly inhibitors. 0.66% of 230,000 active. AID 485360, 2010; also: nearly all actives have a fitted effect of over 60% in size
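L3MBTL1 50 nM + b-AHA-H3(1-15)K9me1 75 nM, 30 min RT; compound added, 30 min RT; streptavidin donor/Ni-chelate acceptor beads 10 ug/mL each final, 30 min RT dark; AlphaScreen read.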
BAZ2B inh = qHTS Assay for Inhibitors of BAZ2B; AlphaScreen BAZ2B-H3K14Ac peptide displacement; Potency, µM (top dose mostly 114 µM), hits mostly inhibitors; AID 504333, 2011; Bromodomain adjacent to zinc finger domain protein 2B (Homo sapiens), Q9UIF8; 4.4% of 360,000 active; also: nearly all actives have a fitted effect of over 60% in size
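Complex of BAZ2B and biotin-H3K14Ac (50 nM apiece) forms over 30 min at RT, then faces library compounds up to 110 uM for another 30 min; AlphaScreen beads added, 20 min dark incubation, luminescence read.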
Hits are given with their value; 0 = inactive; ? = inconclusive; - = not tested or not shown; [ ] = dose if it differs, or a comment. Only some compounds are listed: those with a hit (about 12% of all), similar ones and a draw of the others. Calls follow the shape of the dose curve; as a rule, active = well fitted curve in the direction sought with a large enough effect; inconclusive = small, poorly fitted or top-dose-only effect, or another doubt; inactive = no such curve, though single readings can be large; an effect the other way counts as inactive or inconclusive.

SMILES | HP1b chromo inh | G9a block | JMJD2A Tudor inh | Sfp inh | L3MBTL1 block | BAZ2B inh
COc1ccc(C(=O)N2CCCC(CO)(Cc3ccccc3C)C2)o1 (configuration not stated) | 0 | 79.4µM | 0 | 0 | - | 0
CC(=O)NNC(=O)c1sc(=S)n(C)c1C | 0 | 0 | 0 | 0 | 0 | 0
O=C1NC(Cc2ccccc2)C(=O)N1Cc1cc([N+](=O)[O-])cc2c1OCOC2 (configuration not stated) | 0 | 0 | 0 | 0 | 0 | 79µM
CC(C)(C)C(=O)Nc1c2c(nn1-c1ccc(F)cc1)CSC2 | 0 | 0 | 0 | 0 | - | 0
COc1nc(-c2ccccc2)ccc1-c1noc(-c2ccco2)n1 | ? | ? | 50µM | ? | 0 | 0
O=C(O)CCCCCCNS(=O)(=O)c1ccccc1 | 0 | 0 | 0 | 0 | - | ?
O=C(Cn1c2ncccc2c(=O)n1-c1ccccc1)Nc1ccc(Cl)cc1C(F)(F)F | 0 | 0 | 0 | - | - | 0
O=C(N/N=C/c1ccccc1O)c1cc(=O)[nH]c2ccccc12 | - | 0 | - | 0 | ? | 50.1µM
CCNc1nc2[nH]c(=O)c3c(c2s1)OC(N)=C(C#N)C3c1ccc(C)cc1 (configuration not stated) | 0 | ? | 0 | 45µM | 0 | ?
COc1ccc(CCC(=O)Nc2ccc(C)c(S(=O)(=O)N(C)C)c2)cc1OC | 0 | 0 | 0 | 0 | 0 | 0
COc1ccc(N2CCN(C(=O)c3cc(-c4ccc(F)cc4)[nH]c3C)CC2)cc1 | ? | 45µM | 45µM | 0 | - | 45µM
O=C1CCc2cc(S(=O)(=O)Nc3ccc(Cl)c(Cl)c3)c(F)cc2N1 | - | - | 0 | - | - | -
Cc1cccc(N(CC(=O)O)CC(=O)O)c1 | 0 | 11µM | 0 | 0 | 0 | 0
C(=N\n1cnnc1)/c1ccccn1 | 0 | 0[12.7 µM] | 0 | 0 | - | 0
Cc1cc(C)c(C#N)c(SCC(=O)c2cccs2)n1 | 0 | 0[2.33 µM] | 0 | 0 | - | 0
O=C(Nc1c(C(=O)N2CCN(c3ccccc3)CC2)oc2ccccc12)c1ccccc1F | 0 | ? | 0 | - | - | 0
Cc1cccc(NC(=O)CCCn2nc(C)c3c(C)n(-c4ccccc4)nc3c2=O)c1C | 0 | 0 | 0 | - | - | 0
O=C(Nc1ccc2oc(-c3cc(Br)ccc3Cl)nc2c1)c1cc2ccccc2o1 | 0 | ? | 0 | - | - | 79µM
Cc1nn(C)cc1/C=C1\SC(=S)NC1=O | 0 | ? | 0 | 0 | - | 0
COc1cc(Cl)c(C)cc1NC(=O)COC(=O)CCc1nc2ccccc2c(=O)[nH]1 | 0 | 13µM | 0 | - | 0 | 0
Fc1ccc2[nH]c3c(c2c1)CN(C(=S)NCc1ccccc1)CC3 | 0 | - | ? | 0 | 0 | 56.2µM
c1ccc(-c2nc(-c3cccnc3)n[nH]2)cc1 | - | 0 | - | 0 | 0 | 0
Cc1ccc(Cc2nc3ccccc3nc2SCC(=O)N2CCCCC2C)cc1 (configuration not stated) | 0 | 0 | 0 | - | - | 0
CCCC[n+]1ccn(-c2nc3ccccc3nc2[N-]S(=O)(=O)c2ccc(Br)cc2)c1 | 0 | - | ? | 0 | 0 | 0
COc1ccc(-c2nn(-c3ccccc3)cc2C(=O)Nc2cccc(C(=O)O)c2)cc1[N+](=O)[O-] | 0 | - | 50µM | 0 | 0 | 40µM
CCn1c(Cl)c(C=O)s/c1=N\S(=O)(=O)c1ccccc1 | 0 | 45µM | 0[11.4 µM] | ? | 0 | 0
CCC(C(=O)Nc1cc(OC)cc(OC)c1)n1nc(-c2ccc(C)c(C)c2)ccc1=O (configuration not stated) | 0 | ? | 0 | - | - | ?
COc1ccc2c(c1)CC(C(=O)NCCc1ccc(S(N)(=O)=O)cc1)CO2 (configuration not stated) | 0 | 0 | 0 | - | - | 0
Cc1ccc(C2c3cccn3CCN2S(=O)(=O)c2ccc([N+](=O)[O-])cc2)cc1 (configuration not stated) | ? | 14.1µM | ? | - | - | 7.08µM
NS(=O)(=O)c1ccc(-c2ccc(/C=C3\SC(=S)N(C4CCS(=O)(=O)C4)C3=O)o2)cc1 (configuration not stated) | 0 | ? | 0 | ? | - | 0
